Measured values: PubChem BioAssay (NCATS)
Active and inactive are the calls of the source. The rule behind the calls is not given here.

test system: HIV-1 nucleocapsid protein NCp7 (binding to TG oligonucleotide); experiment: HIV Nucleocapsid (AID 346); conditions: HIV-1 NC / fluorescein-TGTGTGTG probe, fluorescence polarization;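 note: potency is for inhibitors that block NC binding and lower polarization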
In short: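 HIV-1 NC (100 nM) binding to fluorescein-labelled ssDNA TG4xF (10 nM) in Hepes pH 7.5, 250mM NaCl, 1uM ZnCl2, TCEP and 2-mercaptoethanol; compounds pin-transferred, 1 hr room temperature, fluorescence polarization read on CCD imager.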
Potency is the fitted concentration of half-maximal effect.

SMILES | Potency
O=C(Nc1ccccc1)N1CCC2(CC1)CCN(C(=O)c1cccc(F)c1)CC2 | > 20 µM (inactive)
COCCn1c(=O)cnc2cnc(Nc3cccc(OC)c3)nc21 | > 20 µM (inactive)
COc1ccc2[nH]cc(CCNc3nc(-c4cccc(C#N)c4)nc4ccccc34)c2c1 | > 20 µM (inactive)
CN(C)c1ccc(-c2cc(-n3ccnc3)ncn2)cc1 | > 20 µM (inactive)
Cc1noc(C)c1-c1nccc(NCc2ccccc2)n1 | > 20 µM (inactive)
Clc1ccccc1-c1nc(NCc2cccs2)c2ccccc2n1 | > 20 µM (inactive)
O=C(c1cc(C(F)(F)F)cc(C(F)(F)F)c1)N1CCC2(CCCN(c3ncccn3)C2)CC1 | > 20 µM (inactive)
COc1ccccc1-c1ccc2ncnc(Nc3ccccc3)c2c1 | > 20 µM (inactive)
N#Cc1ccccc1-c1ccc2ncnc(NCc3cccnc3)c2c1 | > 20 µM (inactive)
CC(=O)N1CCC2(CC1)CN(C(=O)Nc1cccc(C#N)c1)C2 | > 20 µM (inactive)
COc1ncc2nc(-c3cn(C)c4ccccc34)c(=O)n(C[C@H]3CCCO3)c2n1 | > 20 µM (inactive)
Cc1cnc(CNc2ncnc3ccc(-c4c(C)noc4C)cc23)cn1 | > 20 µM (inactive)
COc1ccc(CNc2ccnc(-c3ccccc3CN(C)C)n2)c(OC)c1 | > 20 µM (inactive)
COc1ccccc1CNc1ccnc(-c2ccc3c(c2)OCO3)n1 | > 20 µM (inactive)
COc1cccc(Cn2c(=O)c(-c3ccc(F)cc3)nc3cnc(N4CCOCC4)nc32)c1 | > 20 µM (inactive)
